These are literature values, as cited in PubChem BioAssay AID977611.

By Kd is commonly meant the equilibrium constant for the complex coming apart.

Screen size: about 3,900 compounds; about 3,900 (100%) were called active. Cut-off not given; nearly all actives show Kd up to about 4200 µM. The set was probably picked from earlier hits. The list shows a part of the results. Where a SMILES comes first, the peptide text is derived from it. Non-standard residues stand in square brackets, D forms with d. Square brackets hold non-standard residues; d marks the D form. Residues, ends and D or L forms follow the SMILES beside them. Peptide text beside a SMILES is read from it. [ ]: non-standard residue; d: D form. Orn(CH(NH2)2) = NC(N)NCCC[C@H](N)C(=O)O

A short description of the data set: PubChem AID 977611. The following applies: PDB protein-ligand complexes, literature Kd.

For H-PDWDFN-NH2, the equilibrium dissociation constant (Kd) (protein: AP-1 COMPLEX SUBUNIT GAMMA-LIKE 2, PDB entry 3zhf) is 120 µM (active).

With `C[C@H](NC(=O)[C@H](Cc1c[nH]c2ccccc12)NC(=O)[C@H](CC(N)=O)NC(=O)[C@H](CC(N)=O)NC(=O)[C@@H]1CCCN1)C(=O)N[C@@H](CC(=O)O)C(=O)N[C@@H](Cc1ccccc1)C(=O)N[C@@H](CO)C(=O)N[C@@H](CO)C(=O)N[C@H](C(=O)N[C@@H](Cc1c[nH]c2ccccc12)C(=O)N1CCC[C@H]1C(=O)O)[C@@H](C)O` (H-PNNWADFSSTWP-OH), where the note is “protein: Adaptor protein complex AP-2, alpha 2 subunit, PDB entry 3hs8”, the Kd is 5 µM (active).

`NCCCC[C@H](NC(=O)[C@H](CO)NC(=O)[C@@H]1CCCN1)C(=O)N[C@@H](CCCCN)C(=O)N[C@@H](CCCNC(N)N)C(=O)N[C@@H](CCCCN)C(=O)N[C@@H](CCCNC(N)N)C(=O)N[C@@H](CO)C(=O)N[C@@H](CCCNC(N)N)C(=O)N[C@@H](Cc1c[nH]c2ccccc12)C(=O)N[C@@H](CC(N)=O)C(=O)N[C@@H](CCC(N)=O)C(=O)N[C@@H](CC(=O)O)C(=O)O` (H-PSKK[Orn(CH(NH2)2)]K[Orn(CH(NH2)2)]S[Orn(CH(NH2)2)]WNQD-OH): the dissociation constant (Kd) (protein: the C-terminal RRM (RRM3) of human U2AF65, PDB entry 1opi) is 0.05 µM (active).

For `CCCCCCCC(=O)OC[C@H](CO[P+](O)(O)OCC[N+](C)(C)C)OC(=O)CCCCCCC`, the Kd (protein: Matrix protein p17, PDB entry 2lya) was 65 µM (active).

As for `CCCCCCCC(=O)OC[C@H](CO[P+](O)(O)OC[C@H](N)C(=O)O)OC(=O)CCCCCCC`, the dissociation constant Kd (protein: Matrix protein p17, PDB entry 2lyb) was 35 µM (active).

Consider `CC(C)C[C@H](CNC(=O)CCCN)Cc1ccc2c(c1C(=O)O)OCO2`, for which the dissociation constant (Kd) (protein: HIV integrase, PDB entry 4ck3) is 268 µM (active).

Regarding `CC(C)C[C@H](CNC(=O)c1cccnc1)Cc1ccc2c(c1C(=O)O)OCO2`, the dissociation constant (Kd) (protein: HIV integrase, PDB entry 4cjp) was 481 µM (active).

In the case of `CC(C)C[C@H](CNC(=O)c1ccncc1)Cc1ccc2c(c1C(=O)O)OCO2`, for the setting “protein: HIV INTEGRASE, PDB entry 4cj4”, the equilibrium dissociation constant (Kd) is 432 µM (active).

Turning to `CC(C)C[C@H](CNC(=O)Cc1c[nH]c2ccccc12)Cc1ccc2c(c1C(=O)O)OCO2`, where the note is “protein: HIV integrase, PDB entry 4cjq”, the Kd is 256 µM (active).

Take `NC(=O)CC[C@H](NC(=O)c1ccc(O[C@@H]2O[C@H](CO)[C@H](O)[C@H](O)[C@H]2O)cc1)C(=O)N[C@@H](CCCNC(N)N)C(=O)N[C@@H](CO)C(N)=O`: where the note is “protein: PA-I galactophilic lectin, PDB entry 4lkd”, the equilibrium dissociation constant (Kd) was 4.5 µM (active).

Take `NC(=O)CNC(=O)[C@H](Cc1c[nH]c2ccccc12)NC(=O)c1ccc(O[C@@H]2O[C@H](CO)[C@H](O)[C@H](O)[C@H]2O)cc1`: the dissociation constant Kd (protein: PA-I galactophilic lectin, PDB entry 4lke) was 4.3 µM (active).

For `NCCCC[C@H](NC(=O)[C@H](Cc1c[nH]c2ccccc12)NC(=O)c1ccc(O[C@@H]2O[C@H](CO)[C@H](O)[C@H](O)[C@H]2O)cc1)C(=O)N[C@@H](Cc1ccc(O)cc1)C(N)=O`, the Kd (protein: PA-I galactophilic lectin, PDB entry 4lkf) was 4.3 µM (active).

As for `CC[C@H](C)[C@H](NC(=O)[C@H](CO)NC(=O)[C@H](CCCCN)NC(=O)[C@@H](NC(=O)[C@H](Cc1cnc[nH]1)NC(=O)[C@H](CCC(=O)O)NC(=O)[C@@H]1CCCN1C(=O)[C@H](CCCNC(N)N)NC(=O)[C@@H]1CCCN1C(=O)[C@H](C)NC(=O)[C@@H](NC(=O)[C@@H](NC(=O)[C@@H]1CCCN1C(=O)[C@@H]1CCCN1)C(C)C)[C@@H](C)CC)[C@@H](C)O)C(=O)N[C@@H](Cc1ccc(O)cc1)C(=O)N[C@H](C(=O)N[C@@H](CCCNC(N)N)C(=O)N[C@@H](CO)C(=O)O)[C@@H](C)O` (H-PPVIAP[Orn(CH(NH2)2)]PEHTKSIYT[Orn(CH(NH2)2)]S-OH), under “protein: the SH3 Domain of ?PIX, PDB entry 2df6”, the dissociation constant Kd is 1.05 µM (active).

For `CC[C@H](C)[C@H](NC(=O)[C@@H](NC(=O)[C@@H]1CCCN1C(=O)[C@H](CCCNC(N)N)NC(=O)[C@H](CCCNC(N)N)NC(=O)[C@@H]1CCCN1)C(C)C)C(=O)N[C@@H](CCSC)C(=O)N[C@@H](CCCNC(N)N)C(N)=O` (H-P[Orn(CH(NH2)2)][Orn(CH(NH2)2)]PVIM[Orn(CH(NH2)2)]-NH2), the dissociation constant Kd (protein: Chaperone protein DnaK, PDB entry 4ezt) was 7.4 µM (active).

As to `CC[C@H](C)[C@H](NC(=O)[C@@H]1CCCN1C(=O)[C@H](CCCNC(N)N)NC(=O)[C@@H]1CCCN1C(=O)[C@@H]1CCCN1)C(=O)N[C@@H](Cc1ccc(O)cc1)C(=O)N[C@@H](CC(N)=O)C(=O)O` (H-PP[Orn(CH(NH2)2)]PIYN-OH), under “protein: Chaperone protein DnaK, PDB entry 4ezq”, the Kd was 6.3 µM (active).

For the compound `CC(C)C[C@H](NC(=O)[C@H](Cc1ccc(O)cc1)NC(=O)[C@@H]1CCCN1C(=O)[C@@H]1CCCN1)C(=O)N1CCC[C@H]1C(=O)N[C@@H](CCCNC(N)N)C(=O)N1CCC[C@H]1C(=O)N[C@@H](CCCNC(N)N)C(=O)O` (H-PPYLP[Orn(CH(NH2)2)]P[Orn(CH(NH2)2)]-OH), the dissociation constant Kd (protein: Chaperone protein DnaK, PDB entry 4ezo) is 0.3 µM (active).

As for `CC[C@H](C)[C@H](NC(=O)[C@@H]1CCCN1C(=O)[C@H](CCC(=O)O)NC(=O)[C@H](Cc1ccc(O)cc1)NC(=O)[C@H](CC(=O)O)NC(=O)[C@@H]1CCCN1C(=O)[C@H](CC(N)=O)NC(=O)[C@@H]1CCCN1C(=O)[C@@H](NC(=O)[C@@H]1CCCN1C(=O)[C@@H]1CCCN1)C(C)C)C(=O)N[C@H](C=O)CCCNC(N)N` (H-PPVPNPDYEPI[Orn(CH(NH2)2)]-aldehyde), the equilibrium dissociation constant (Kd) (protein: Epidermal growth factor receptor kinase substrate 8-like protein 1 SH3 domain, PDB entry 2rol) was 24 µM (active).

H-ARYGVSNTSINRK-OH: the Kd is, setting by setting: (protein: Protein HTP-1 P84L, PDB entry 4tzq) 0.3 µM (active); (protein: Protein HTP-2, PDB entry 4tzm) 0.2 µM (active).

H-ATGSARSEGY-OH: the dissociation constant (Kd) (protein: WD repeat-containing protein 5, WDR5, PDB entry 4ewr) is 0.541 µM (active).

Consider `O=C(CCS)N1CCC(O)(c2ccc(Cl)c(C(F)(F)F)c2)CC1`, for which the dissociation constant (Kd) (protein: CREB-binding protein, PDB entry 4i9o) was 1.9 µM (active).

As to H-SWVYSPLHYSA-OH, where the note is “protein: Talin FERM F3 domain, PDB entry 1y19”, the Kd is 0.17 µM (active).

As to `CC(C)C[C@H](NC(=O)[C@H](Cc1cnc[nH]1)NC(=O)[C@H](CCC(=O)O)NC(=O)[C@H](Cc1c[nH]c2ccccc12)NC(=O)[C@@H](NC(=O)[C@H](Cc1ccc(O)cc1)NC(=O)[C@@H](NC(=O)[C@H](C)NC(=O)[C@@H](N)CC(=O)O)[C@@H](C)O)[C@@H](C)O)C(=O)N[C@@H](C)C(=O)N[C@@H](Cc1c[nH]c2ccccc12)C(=O)N1CCC[C@H]1C(=O)O`, for the setting “protein: The human ?-aminobutyric acid type A (GABAA), PDB entry 3d32”, the dissociation constant (Kd) is 0.354 µM (active).

Consider `CC(C)C[C@H](NC(=O)CNC(=O)[C@H](CCCNC(N)N)NC(=O)[C@@H](N)CO)C(=O)N[C@@H](CCC(=O)O)C(=O)N[C@H](C(=O)N[C@@H](CO)C(=O)N[C@@H](Cc1cnc[nH]1)C(=O)N[C@@H](CCCNC(N)N)C(=O)N[C@@H](CC(C)C)C(=O)N[C@@H](C)C(=O)N1CCC[C@H]1C(=O)N[C@@H](Cc1c[nH]c2ccccc12)C(=O)O)C(C)C` (H-S[Orn(CH(NH2)2)]GLEVSH[Orn(CH(NH2)2)]LAPW-OH), for which the dissociation constant (Kd) (protein: Telomeric repeat-binding factor 2, PDB entry 4m7c) was 0.75 µM (active).

`CSCC[C@H](N)C(=O)N1CCC[C@H]1C(=O)N1CCC[C@H]1C(=O)N[C@H](C(=O)N[C@@H](CC(C)C)C(=O)N1CCC[C@H]1C(=O)N[C@@H](Cc1cnc[nH]1)C(=O)N[C@@H](CCCNC(N)N)C(=O)N[C@@H](CC(=O)O)C(=O)N[C@@H](Cc1c[nH]c2ccccc12)C(=O)O)[C@@H](C)O` (H-MPPTLPH[Orn(CH(NH2)2)]DW-OH): the dissociation constant Kd (protein: Peroxisomal membrane protein PAS20 (SH3 domain), PDB entry 1n5z) is 44 µM (active).
